# IL-1B inflam inh: qHTS for Inhibitors of Inflammasome Signaling: IL-1-beta AlphaLISA Primary Screen. THP-1 LPS/ATP IL-1B secretion, AlphaLISA, 16 h; stronger effect = lower value. activity change, % at 57.5 µM. actives 4.7% (n = 360,000); in the data active means activity change below about -50%; inconclusive means mostly about -30% to -49%; further: on the % scale 0 is the no-effect control and ±100 the full control effect
#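 Secreted IL-1B measured by AlphaLISA bead assay after 16 h compound exposure of THP-1 cells; compounds (final up to 57.5 uM) added 1 h before LPS (250 ng/mL) and ATP (1.25 mM) stimulation; lower signal means less secretion.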
# DRD3 agonist: qHTS of D3 Dopamine Receptor Agonist: qHTS; D(3) dopamine receptor (Homo sapiens), P35462; D3R DiscoveRx beta-arrestin cells, luminescence, 90 min; max activation, %; actives 0.58% (n = 410,000); AID 652048, 2013; in the data active means max activation above about 30%; further: 0% is about no effect
# Target sequence (P35462 whole entry, looked up): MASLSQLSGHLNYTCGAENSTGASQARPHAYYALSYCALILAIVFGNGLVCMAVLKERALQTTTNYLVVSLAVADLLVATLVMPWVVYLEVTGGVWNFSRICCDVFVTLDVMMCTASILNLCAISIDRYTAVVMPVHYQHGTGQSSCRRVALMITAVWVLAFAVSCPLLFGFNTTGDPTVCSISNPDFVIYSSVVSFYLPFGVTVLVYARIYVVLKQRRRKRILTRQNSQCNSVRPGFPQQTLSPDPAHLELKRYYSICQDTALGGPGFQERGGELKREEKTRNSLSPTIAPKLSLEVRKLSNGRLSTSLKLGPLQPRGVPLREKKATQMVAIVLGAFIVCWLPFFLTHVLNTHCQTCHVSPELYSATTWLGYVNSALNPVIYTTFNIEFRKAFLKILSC
#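 Agonist-mode cell screen: cells plated at 1500/well and incubated overnight at 37 °C, then exposed to library compounds for 90 min at 37 °C. Detection reagent was added for 30–60 min at room temperature, and luminescence was read.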
# TDP1 cell CPT: qHTS for Inhibitors of human tyrosyl-DNA phosphodiesterase 1 (TDP1): qHTS in cells in presence of CPT | Potency, µM (titrated, usually from 46.2 µM), inactives show at the top dose activity change, negative = growth inhibition, actives largely listed as inhibitors | chicken DT40 Tdp1-/-;hTDP1 cells + 20 nM CPT, ATP luminescence, 48 h | AID 686979, 2013 | actives 12% (n = 420,000); further: potency means the concentration at half of the fitted maximal effect; on the % scale 0 is the no-effect control and ±100 the full control effect; nearly all actives have a fitted effect of over 55% in size
#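 Cell growth measured by CellTiter-Glo luminescence after a minimum 48 h, 37 C compound exposure with 20 nM CPT in Tdp1-knockout DT40 cells stably expressing hTDP1, seeded 400/well; qHTS titration format.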
# ClpP mod: qHTS Assay for Activators of ClpP; ATP-dependent Clp protease proteolytic subunit (Bacillus subtilis (strain 168)), P80244; purified B. subtilis ClpP, FRET peptide cleavage, 20 min; Potency, µM (series often up to 57.5 µM), for inactives: top-dose activity change, negative = active; actives 1.9% (n = 340,000); active means well fitted falling curve with a large enough effect; inconclusive means small, poorly fitted or top-dose-only effect; inactive means no such curve, though single readings can be large or run the other way; further: potency means the concentration at half of the fitted maximal effect; the source files actives as falling curves though it sought activators and does not explain the sign; nearly all actives have a fitted effect of over 65% in size
# Target sequence (P80244 whole entry, looked up): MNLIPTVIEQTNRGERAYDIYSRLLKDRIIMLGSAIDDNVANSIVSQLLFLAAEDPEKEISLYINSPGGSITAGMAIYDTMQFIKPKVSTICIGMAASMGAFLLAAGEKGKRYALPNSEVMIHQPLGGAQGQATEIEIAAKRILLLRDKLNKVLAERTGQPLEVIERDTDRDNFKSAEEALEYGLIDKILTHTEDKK
#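 Purified B. subtilis ClpP, 10 microg/mL final in Tris/HCl pH8 with KCl, BSA, glycerol and Tween-20, cleaved an Abz/nitrotyrosine-quenched decapeptide. Fluorescence (ex 320, em 430) was read at 0 and 20 min at room temperature. Delta was normalized to 5.8 microM ADEP and DMSO/no-enzyme controls.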
# DRD3 antagonist: qHTS of D3 Dopamine Receptor Antagonist: qHTS | D(3) dopamine receptor (Homo sapiens), P35462 | D3R cells, DiscoveRx beta-arrestin luminescence, antagonist mode; stronger effect = lower value | max response, negative = inhibition, % | actives 2.5% (n = 360,000); in the data active means max response below about -50%; inconclusive means no clear call, values can overlap the other calls; further: on the % scale 0 is the no-effect control and ±100 the full control effect
#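 Cells plated overnight at 1500 cells/well, then exposed to library compounds with dopamine controls for 90 minutes at 37 degrees C. DiscoveRx reagent added for 30–60 minutes at room temperature; luminescence read, quantitative HTS format.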
# TDP1 cell noCPT: qHTS for Inhibitors of human tyrosyl-DNA phosphodiesterase 1 (TDP1): qHTS in cells in absence of CPT; Potency, µM (highest dose often 46.2 µM), inactives show at the highest dose activity change, negative = growth inhibition, most hits filed as inhibitors; AID 686978, 2013; actives 15% (n = 420,000); DT40 Tdp1-/- hTDP1 cells, no CPT, ATP luminescence, 48 h; further: potency means the concentration at half of the fitted maximal effect; on the % scale 0 is the no-effect control and ±100 the full control effect; nearly all actives have a fitted effect of over 55% in size
#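 Chicken DT40 Tdp1-/- cells complemented with human TDP1, screened without camptothecin (DMSO vehicle only), 400 cells/well. Compounds pin-transferred, cells incubated at 37 °C for at least 48 hr. Growth read as ATP-dependent luminescence (CellTiter-Glo, 30 min at RT).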
# Numbers without * were called inactive; ? = inconclusive; . = not tested or not shown; [ ] = remark or other dose. An excerpt weighted towards active compounds, which were near 21% of everything screened. Unless noted, the call rests on the fitted dose curve; in most records, active means well fitted inhibition curve with a large enough effect; inconclusive means small, poorly fitted or top-dose-only effect; inactive means flat fitted curve, though single readings scatter.
SMILES,IL-1B inflam inh,DRD3 agonist,TDP1 cell CPT,ClpP mod,DRD3 antagonist,TDP1 cell noCPT
Cc1ccc(S(=O)(=O)N2CCc3cc(C(=O)NCCc4ccccc4)ccc32)cc1,.,63.9*,?,-0.6%,.,-28.2%
Cc1ccc(Cn2ccc(=O)c(OCc3c(Cl)cccc3Cl)c2C)cc1,-58.6*,7.1,18.4µM*,-2.0%,46.7,14.6µM*
CC1=Nc2ccccc2/C1=C\c1sc(Nc2ccc(C)cc2)nc1O,-52.9*,-14.0,0.581µM*,-4.1%,-54.2*,0.92µM*
COCCN1CCN(C(=O)c2cnn(-c3nccc(-c4ccccc4F)n3)c2-c2ccco2)CC1,.,.,10.5%[9.04 µM],.,.,-14.8%
CCOP(=O)(c1ccccc1)c1nc(-c2ccccc2C)oc1NCc1ccccc1 (stereo unspecified),15.2,9.2,?,?,56.1,23.1µM*
Cc1ccc(Nc2c(N)c(=O)oc3ccccc23)cc1,0.8,-1.4,?,-3.7%,-21.9,25.9µM*
COc1cc2c(cc1OC)CN(C(=O)Cc1c(F)cccc1Cl)CC2,-5.7,5.6,-28.3%,.,8.0,?
O=C(c1ccco1)N1CCN(C2c3ccccc3-c3ccccc32)CC1,-15.2,0.8,?,0.1%,8.4,?
Cc1ccc2c(=O)cc(C(=O)NC3CCS(=O)(=O)C3)oc2c1C (stereo unspecified),4.1,5.9,-5.0%,-3.6%,-7.8,12.5%
COc1ccc(C(=O)Nc2cccc(C(=O)NCc3ccco3)c2)cc1,-18.1,3.9,?,0.7%,-0.8,?
Cc1ccccc1NCc1ccc(O)c2ncccc12,44.5,-18.1,2.59µM*,3.7%,?,5.17µM*
O=C(O)CCC(=O)Nc1ccccc1C(=O)NCCc1ccccc1,14.6,2.5,-5.5%,14.1µM*,0.0,-12.2%
COc1ccc(Cl)cc1S(=O)(=O)N(C)CC(=O)N1CCOCC1,-17.7,-5.7,18.0%,.,-2.5,0.9%
CCC[N+]1(CC#CCC(c2ccccc2)c2ccccc2)CCCCC1,-84.8*,-8.6,1.46µM*,.,4.6,1.3µM*
O=C(CC(=O)c1ccccc1)CC(O)(C=Cc1ccccc1)c1ccccc1 (stereo unspecified),-9.6,-5.4,20.6µM*,.,-20.9,16.4µM*
CCCCOc1ccc(CSc2nnc(C)n2N)cc1[N+](=O)[O-],2.1,2.4,-8.0%,.,-6.8,-3.2%
COc1ccc(-n2c(SCC(=O)Nc3cccc(C(=O)O)c3)nnc2-c2ccco2)cc1,12.4,-19.4,-7.2%,0.2%,-21.5,-0.2%
Cn1c(=O)c2cc(NC(=S)NC3CCCCC3)ccc2n1Cc1ccc(Cl)cc1,-57.0*,-13.2,?,4.6%,?,23.1µM*
Oc1ccc(Cl)cc1Nc1nc2ccccc2n2cnnc12,.,16.1,-22.5%,-0.7%,.,?
Cc1cc(C)c2c(n1)sc1c(=O)n(Cc3ccccc3Cl)nnc12,14.3,3.2,?,-1.5%,-51.2*,-17.8%
COc1ccc(OC(=O)C(C)N2C(=O)c3ccccc3C2=O)cc1 (stereo unspecified),18.7,0.7,-16.7%,-1.4%,25.7,-17.5%
COc1cccc(NC(=O)COC(=O)Cn2c(C)csc2=O)c1,-8.8,3.6,-5.4%,0.0%,9.4,26.0%
COCCn1c(=S)[nH]c2ccccc21,22.6,-4.1,2.5%,.,-3.3,-3.4%
Cc1cc(C)n(CC(=O)NCc2cc(-c3nn(C)c(=O)c4ccccc34)ccc2C)n1,-1.1,3.1,?,-1.1%,6.3,16.4µM*
CCC(C)(C)c1ccc(OCCCC[n+]2cccc(C)c2C)c(C(C)(C)CC)c1,-93.1*,-17.2,0.517µM*,0.9%,16.7,0.411µM*
SMILES,IL-1B inflam inh,DRD3 agonist,TDP1 cell CPT,ClpP mod,DRD3 antagonist,TDP1 cell noCPT
Cn1cc(Br)c(C(=O)NN2C(=O)C3C4C=CC(C5CC45)C3C2=O)n1 (stereo unspecified),16.1,13.3,5.7%,1.6%,0.8,4.7%
COc1ccc(C(=O)Nc2ccc(-c3nnc4n3CCCCC4)cc2)cc1OC,.,-2.0,13µM*,-3.6%,.,13µM*
c1cncc(-c2csc(NCc3ccco3)n2)c1,12.9,-9.3,-18.8%,-3.8%,-6.0,-28.6%
COCC(=O)N1CCC2(CC1)CN(C(=O)Nc1ccc(OC)cc1)C2,.,.,3.5%,.,.,11.2%
O=C(c1ccncc1)N1CCC2(CCN(Cc3ccccc3)CC2)CC1,.,.,4.2%,.,.,-1.5%
Cc1cc(C(=O)CN2C(=O)C(=O)N(Cc3ccco3)C2=O)c(C)n1CCc1ccccc1,11.4,-3.3,23.1µM*,0.5%,15.0,18.4µM*
Cc1nnc(NC(=O)c2ccc(S(=O)(=O)N3CCCCCC3)cc2)o1,-3.7,-3.1,-22.5%,1.3%,-71.9*,?
Cc1cccc(-n2nnnc2SCC(=O)NCC2(N3CCOCC3)CCCCC2)c1C,-13.5,-6.7,18.4µM*,1.5%,15.6,20.6µM*
CC(CCl)n1c(=O)c2ccccc2n1C(=O)c1ccccc1 (stereo unspecified),2.2,5.7,-20.6%,-0.4%,41.5,?
Nc1nnc(SCC(=O)NC2CCCCCC2)s1,1.8,5.3,1.7%,?,18.5,-5.4%
CC(=O)c1cccc(NC(=O)C2Cc3c(-c4ccccc4Oc4ccccc4)ccnc3O2)c1 (stereo unspecified),?,12.1,18.4µM*,-5.1%,71.8,16.4µM*
CCCOc1ccc(NC(=O)CC2C(=O)N(c3ccc(Cl)cc3)C(=O)N2CCc2ccncc2)cc1 (stereo unspecified),.,-19.6,?,1.1%,.,25.9µM*
O=C(Cc1ccccc1)Nc1nnc(-c2cccc([N+](=O)[O-])c2)s1,-7.0,-13.3,-14.5%,31.6µM*,-16.5,5.1%
CCC12CC1(C(=O)OC)C(=O)N1CCc3c([nH]c4ccccc34)C12 (stereo unspecified),-58.9*,14.1,1.1%,-3.2%,0.0,-12.9%
S=c1[nH]nc(-c2cc(-c3ccccc3)n[nH]2)n1/N=C/c1cccc(Cl)c1,21.2,-3.4,?,.,-20.9,-22.1%
